In PubChem BioAssay (Tox21):
Records with an inconclusive call do not appear. Calls of active or inactive are those of the source. Calls follow the shape of the dose curve; as a rule, active = well fitted curve in the direction sought with a large enough effect in the repeat runs; inconclusive = weak or mixed curves; inactive = no such curve, though single readings can be large; an effect the other way counts as inactive or inconclusive.

Key:
[1] = qHTS RealTime-Glo MT Cell Viability Assay in HepG2 cells - 40 hour (AID 1224870); settings: RealTime-Glo luminescence; series mostly up to 76.8 µM; also: nearly all actives have a fitted effect of over 50% in size
In short: (§1)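 HepG2 cells mixed with RealTime-Glo MT reagents (NanoLuc plus cell-permeant prosubstrate) were seeded at 600 cells/well, incubated 5 h at 37 C/5% CO2, then pinned with compounds in DMSO; nonlytic luminescence tracked viability during 40 h treatment.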

[2] = A CellTox Green Cytotoxicity Assay to monitor cytotoxicity in HEK293 cells - 40 hour (AID 1224871); settings: CellTox Green fluorescence; series mostly up to 76.8 µM; also: nearly all actives have a fitted effect of over 45% in size
In short: (§2)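 HEK293 cells premixed with CellTox Green dye were seeded at 600 cells/well and left 5 h at 37 C/5% CO2 before pin transfer of 23 nL compound in DMSO. Fluorescence from dye bound to dead-cell DNA was read during 40 h treatment.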

[3] = qHTS RealTime-Glo MT Cell Viability Assay in HEK293 cells - 16 hour (AID 1224872); settings: RealTime-Glo luminescence; series mostly up to 76.8 µM; also: top concentration of the series differs between compounds; nearly all actives have a fitted effect of over 50% in size
In short: (§3)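 Cells + reagent dispensed (600 cells/well, HEK293) → 5 h at 37 C/5% CO2 → 23 nL compound in DMSO pinned → 40 h at 37 C → luminescence read at 0, 8, 16, 24, 32, 40 h.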

[4] = qHTS RealTime-Glo MT Cell Viability Assay in HepG2 cells - 8 hour (AID 1224873); settings: RealTime-Glo luminescence; series mostly up to 76.8 µM; also: nearly all actives have a fitted effect of over 55% in size
In short: as §1

[5] = A CellTox Green Cytotoxicity Assay to monitor cytotoxicity in HEK293 cells - 24 hour (AID 1224875); settings: CellTox Green fluorescence; series mostly up to 76.8 µM; also: nearly all actives have a fitted effect of over 45% in size
In short: as §2

[6] = A CellTox Green Cytotoxicity Assay to monitor cytotoxicity in HepG2 cells - 16 hour (AID 1224876); settings: CellTox Green fluorescence; series mostly up to 76.8 µM; also: nearly all actives have a fitted effect of over 45% in size
In short: (§4)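 HepG2 cells were seeded together with the CellTox Green dye at 600 cells/well, left 5 h at 37 C/5% CO2, then given compounds in DMSO. Fluorescence from dye bound to dead-cell DNA was read repeatedly over 40 h of treatment at 37 C.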

[7] = qHTS RealTime-Glo MT Cell Viability Assay in HepG2 cells - 32 hour (AID 1224877); settings: RealTime-Glo luminescence; series mostly up to 76.8 µM; also: nearly all actives have a fitted effect of over 55% in size
In short: (§5)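 Real-time, nonlytic viability: 600 HepG2 cells/well mixed with NanoLuc enzyme plus prosubstrate; 5 h settle, compound (DMSO) added by pintool; luminescence monitored over 40 h at 37 C.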

[8] = A CellTox Green Cytotoxicity Assay to monitor cytotoxicity in HepG2 cells - 24 hour (AID 1224878); settings: CellTox Green fluorescence; series mostly up to 76.8 µM; also: nearly all actives have a fitted effect of over 45% in size
In short: as §4

[9] = A CellTox Green Cytotoxicity Assay to monitor cytotoxicity in HepG2 cells - 40 hour (AID 1224879); settings: CellTox Green fluorescence; series mostly up to 76.8 µM; also: nearly all actives have a fitted effect of over 40% in size
In short: as §4

[10] = qHTS RealTime-Glo MT Cell Viability Assay in HEK293 cells - 0 hour (AID 1224880); settings: RealTime-Glo luminescence; series mostly up to 76.8 µM
In short: (§6)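 HEK293 cells mixed with RealTime-Glo reagents (NanoLuc plus cell-permeant prosubstrate) at 600 cells/well, preincubated 5 h at 37 C/5% CO2, then given 23 nL compound in DMSO. Nonlytic luminescence from viable cells was read at 0, 8, 16, 24, 32 and 40 h.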

[11] = A CellTox Green Cytotoxicity Assay to monitor cytotoxicity in HEK293 cells - 32 hour (AID 1224881); settings: CellTox Green fluorescence; series mostly up to 76.8 µM; also: nearly all actives have a fitted effect of over 40% in size
In short: as §2

[12] = A CellTox Green Cytotoxicity Assay to monitor cytotoxicity in HepG2 cells - 0 hour (AID 1224882); settings: CellTox Green fluorescence; series mostly up to 76.8 µM; also: nearly all actives have a fitted effect of over 35% in size
In short: as §4

[13] = A CellTox Green Cytotoxicity Assay to monitor cytotoxicity in HepG2 cells - 32 hour (AID 1224883); settings: CellTox Green fluorescence; series mostly up to 76.8 µM; also: nearly all actives have a fitted effect of over 50% in size
In short: as §4

[14] = A CellTox Green Cytotoxicity Assay to monitor cytotoxicity in HEK293 cells - 8 hour (AID 1224884); settings: CellTox Green fluorescence; series mostly up to 76.8 µM; also: nearly all actives have a fitted effect of over 35% in size
In short: as §2

[15] = qHTS RealTime-Glo MT Cell Viability Assay in HepG2 cells - 16 hour (AID 1224885); settings: RealTime-Glo luminescence; series mostly up to 76.8 µM; also: nearly all actives have a fitted effect of over 50% in size
In short: as §5

[16] = qHTS RealTime-Glo MT Cell Viability Assay in HEK293 cells - 8 hour (AID 1224887); settings: RealTime-Glo luminescence; series mostly up to 76.8 µM
In short: as §6

[17] = A CellTox Green Cytotoxicity Assay to monitor cytotoxicity in HEK293 cells - 16 hour (AID 1224888); settings: CellTox Green fluorescence; series mostly up to 76.8 µM; also: nearly all actives have a fitted effect of over 35% in size
In short: as §2

[18] = qHTS RealTime-Glo MT Cell Viability Assay in HepG2 cells - 0 hour (AID 1224889); settings: RealTime-Glo luminescence; series mostly up to 76.8 µM; also: nearly all actives have a fitted effect of over 50% in size
In short: as §5

[19] = qHTS RealTime-Glo MT Cell Viability Assay in HEK293 cells - 40 hour (AID 1224874); settings: RealTime-Glo luminescence; max response: hits give low values; also: nearly all actives have a fitted effect of over 50% in size
In short: as §6

[20] = qHTS RealTime-Glo MT Cell Viability Assay in HEK293 cells - 24 hour (AID 1224886); settings: RealTime-Glo luminescence; series mostly up to 76.8 µM
In short: as §3
% is scaled to controls: 0 for no effect and ±100 for the full control effect.

NNCc1ccccc1
inactive: Potency [1] | Potency [2] | Potency [3] | outcome [4] | Potency [5] | Potency [6] | Potency [7] | Potency [8] | Potency [9] | outcome [10] | Potency [11] | outcome [12] | Potency [13] | Potency [14] | Potency [15] | Potency [16] | Potency [17] | outcome [18]

S=C=S
inactive: Potency [1] | Potency [2] | Potency [3] | max response [19] 6.94% | Potency [5] | Potency [6] | Potency [7] | Potency [8] | Potency [9] | outcome [10] | Potency [11] | outcome [12] | Potency [13] | Potency [14] | Potency [20] | Potency [16] | Potency [17] | outcome [18]

COc1cccc(C=O)c1
inactive: Potency [1] | Potency [2] | Potency [3] | max response [19] -0.107% | Potency [5] | Potency [6] | Potency [7] | Potency [8] | Potency [9] | outcome [10] | Potency [11] | Potency [13] | Potency [14] | Potency [16] | Potency [17] | outcome [18]

O=C(Cl)/C=C/C(=O)Cl
inactive: Potency [1] | Potency [2] | Potency [3] | outcome [4] | Potency [5] | Potency [6] | Potency [7] | Potency [8] | Potency [9] | outcome [10] | Potency [11] | outcome [12] | Potency [14] | Potency [15] | Potency [16] | Potency [17] | outcome [18]
